Experimental data reported in PubChem BioAssay AID463173 (ICCB-Longwood Screening Facility, Harvard Medical School, 2010).
Out of some 52,000 compounds screened, about 4,300 (8.3%) were called active. The full list was thinned out, with actives kept by preference. Unmarked numbers belong to inactive results. Rule as the data show it: active = survival mostly below about 52% (no sharp cut-off); inactive = mostly above about 56%.

tested on: DeltatarO mutant; experiment: growth inhibition of S. aureus wild type versus tarO mutant, primary screen, teichoic acid synthesis inhibitors, RN4220, OD600 (AID 463173); conditions: OD600, 18 h, stronger effect = lower value, screened at 18.75 µg/mL (by protocol)

Compared with `COc1ccc(NC(=O)Cn2c(=O)n(CCCC(=O)NCc3ccccc3Cl)c(=O)c3ccccc32)c(OC)c1`, `COc1cc2c(=O)n(Cc3ccccc3Cl)c(=O)n(CC(=O)Nc3ccc(C)c(C)c3)c2cc1OC` is lower in survival: 125% for the first, 83% for the second.

First: O=C(CC1N=C2c3ccccc3N=C(SCc3ccc(Cl)cc3)N2C1=O)NCc1cccs1 (stereo unspecified)
Second: COc1ccc(C2C=C(c3ccc(Cl)cc3)Nc3nc(NC(=O)CCC(=O)O)nn32)cc1 (stereo unspecified)
The survival of the first is higher: 75% for the first, 74% for the second.

Compared with `COc1ccc(CCNC(=O)c2ccc(Cn3c(=O)c4ccccc4n(Cc4cccc(F)c4)c3=O)cc2)cc1OC`, `COc1ccc2c(Sc3ccccc3)c(C(=O)NCc3cc(Br)ccc3OC)[nH]c2c1` is higher in survival: 78% for the first, 95% for the second.

Compared with `CNC(=O)C1CCC(Cn2c(=O)c3sccc3n(CC(=O)NCc3ccc(F)cc3)c2=O)CC1` (stereo unspecified), `CNC(=O)C1CCC(Cn2c(=O)c3sccc3n(CC(=O)NCc3ccc(C)cc3)c2=O)CC1` (stereo unspecified) is higher in survival: 73% for the first, 80% for the second.

Going from `Cc1ccc(C)c(Cn2c(=O)n(CC3CCC(C(=O)N4CCOCC4)CC3)c(=O)c3sccc32)c1` (stereo unspecified) to `CNC(=O)C1CCC(Cn2c(=O)c3sccc3n(CC(=O)Nc3ccc(C)cc3C)c2=O)CC1` (stereo unspecified), the survival rises from 80% to 87%.

Compared with `COc1ccc(CC(=O)NC2CC(=O)N(c3cccc(F)c3)C2)cc1` (stereo unspecified), `COc1ccc(NC(=O)c2cc(-c3ccccc3F)no2)cc1` is lower in survival: 94% for the first, 78% for the second.

First: O=C(Nc1nncs1)C1c2ccccc2Oc2ccccc21
Second: CCc1cccc(NC(=O)c2cnc(SC)nc2-c2ccccc2)c1
The survival of the first is higher: 108% for the first, 84% for the second.

Compared with `CCOC(=O)C1CCCN(S(=O)(=O)c2ccc3c(c2)CCCN3C(C)=O)C1` (stereo unspecified), `CC(=O)Nc1ccc(S(=O)(=O)NCc2ccc3c(c2)CCN3C(C)=O)cc1` is higher in survival: 80% for the first, 89% for the second.

Going from `CS(=O)(=O)N1CCSC1c1ccc(Cl)cc1Cl` (stereo unspecified) to `Cc1ccc(N2C(=O)[C@@H]3CSC(c4ccc(Cl)cc4)N3C2=O)cc1` (stereo partly specified), the survival falls from 109% to 69%.

`COc1ccc2oc(=O)c(-c3nnc(-c4ccccc4)o3)cc2c1` and `CCN(CC)c1ccc2cc(-c3nnc(-c4cccc(Cl)c4)o3)c(=O)oc2c1` are the same in survival: 69% for the first, 69% for the second.

First: O=C(O)CCC(=O)NCc1ccccn1
Second: O=C1CC(Sc2ncccc2C(=O)O)C(=O)N1 (stereo unspecified)
The survival of the first is lower: 82% for the first, 95% for the second.

Compared with `COc1cccc(NC(=O)CSc2nc3ccc(NC(=O)c4cccs4)cc3s2)c1`, `COc1ccc(-c2cc3nc(C)c(CCC(=O)Nc4cccc(C(F)(F)F)c4)c(C)n3n2)c(OC)c1` is higher in survival: 65% for the first, 92% for the second.

First: O=c1oc2ccccc2cc1-c1nc(-c2cccc(Cl)c2)cs1
Second: Cc1csc(-c2cc3ccccc3oc2=O)n1
The survival of the first is higher: 102% for the first, 85% for the second.

Compared with `CCN(CC)c1ccc2cc(-c3nc(-c4ccccc4F)no3)c(=O)oc2c1`, `COc1ccc(/C=C(\C#N)c2nc(-c3cc4ccccc4oc3=O)cs2)cc1OC` is lower in survival: 101% for the first, 65% for the second.

Compared with `COc1ccc(/C=C(/C#N)c2nc(-c3cc4ccccc4oc3=O)cs2)cc1`, `COc1ccc(C2C=C(c3ccccc3)Nc3nc(NS(=O)(=O)c4ccc(C)cc4)nn32)cc1` (stereo unspecified) is lower in survival: 78% for the first, 55% for the second.

First: CCCNC(=O)C1CCC(Cn2c(=O)c3sccc3n(CC(=O)N3CCCC3)c2=O)CC1 (stereo unspecified)
Second: Cc1ccc(S(=O)(=O)N2CC=C(c3c(C)n(CC(=O)N4CCCC4)c4ccccc34)CC2)cc1C
The survival of the first is lower: 67% for the first, 72% for the second.

Going from `O=c1cc(-c2ccc(F)cc2)nc(SCc2nc(-c3cccc(C(F)(F)F)c3)no2)[nH]1` to `COc1ccc(C2C=C(c3ccc(F)cc3)Nc3nc(-c4ccc(Cl)cc4)nn32)cc1` (stereo unspecified), the survival rises from 99% to 104%.

Compared with `COc1ccc(C)cc1NC(=O)C(CCSC)NS(=O)(=O)c1ccc2c(c1)oc(=O)n2C` (stereo unspecified), `Cn1c(=O)oc2cc(S(=O)(=O)NC(Cc3ccccc3)C(=O)NCc3ccccc3Cl)ccc21` (stereo unspecified) is higher in survival: 95% for the first, 110% for the second.

Going from `Cc1cc(C)cc(NC(=O)CSc2cc(C)[nH]c(=O)n2)c1` to `Cc1ccc(C)c(NC(=O)CSc2ncc(S(=O)(=O)c3ccc(C)c(Cl)c3)c(=O)[nH]2)c1`, the survival falls from 90% to 66%.

First: CC(=O)c1cccc(Nc2ncnc3c2cnn3-c2cccc(Cl)c2)c1
Second: CC(=O)c1cccc(Nc2c3c(nc4nc(-c5cccs5)nn24)CCCC3)c1
The survival of the first is higher: 102% for the first, 95% for the second.

First: CC(C)c1ccc(C2=CC(c3ccc(C(C)C)cc3)n3nnnc3N2)cc1 (stereo unspecified)
Second: CC(C)c1ccc(C2=CC(c3cccc(Cl)c3)n3c(nc4ccccc43)N2)cc1 (stereo unspecified)
The survival of the first is lower: 67% for the first, 76% for the second.

Compared with `Cc1ccc(C2=CC(c3c(F)cccc3Cl)n3ncnc3N2)cc1C` (stereo unspecified), `COc1cccc(C2=CC(c3ccc(OC)c(OC)c3OC)n3ncnc3N2)c1` (stereo unspecified) is higher in survival: 64% for the first, 91% for the second.

First: Cc1ccc(C2=CC(c3ccc(Cl)cc3)n3nc(-c4ccc(C)cc4)nc3N2)cc1 (stereo unspecified)
Second: CCCN(Cc1cc2cc(C)ccc2[nH]c1=O)C(=O)c1cccc(Cl)c1
The survival of the first is lower: 44% for the first, 73% for the second.

Compared with `O=C(Cn1ccn(-c2ccc(F)c(F)c2)c(=O)c1=O)Nc1ccccc1F`, `O=C(CCn1c(=O)oc2ccccc21)n1c(=O)oc2ccccc21` is higher in survival: 65% for the first, 108% for the second.

First: COc1ccc(CNCC#N)cc1OC
Second: COc1cc(OC)c(Nc2c3c(nc4nc(-c5cccs5)nn24)CCCC3)cc1Cl
The survival of the first is lower: 77% for the first, 89% for the second.

Compared with `CCn1cc(S(=O)(=O)c2ccc(OC)cc2)c(=O)c2cc(F)c(N3CCC(C)CC3)cc21`, `CCCc1cc(N2CCN(c3ccc(OC)cc3)CC2)n2cnnc2n1` is lower in survival: 83% for the first, 71% for the second.

Going from `Cc1cc(C)c2c(n1)SCC(=O)N2CC(=O)Nc1c(C)cccc1C` to `CCc1ccc(NC(=O)CSc2ncc(S(=O)(=O)c3cc(C)ccc3C)c(=O)[nH]2)cc1`, the survival falls from 98% to 59%.

Compared with `COC(=O)CSc1nnc(-c2cccc(O)c2)o1`, `Cc1ccc2c(c1)CC(C)N2S(=O)(=O)c1nnc(NC(=O)CC(C)C)s1` (stereo unspecified) is lower in survival: 82% for the first, 59% for the second.

First: O=C(Cn1c(=O)oc2cc(S(=O)(=O)N3CCCC3)ccc21)NCc1ccc(F)cc1
Second: CCCCC(=O)N1CC(=O)Nc2ccc(F)cc2C1c1ccc(F)cc1 (stereo unspecified)
The survival of the first is higher: 114% for the first, 60% for the second.

Going from `Cc1ccccc1NS(=O)(=O)c1ccc2[nH]c3c(c2c1)CCCCC3` to `COc1ccc(C)cc1Nc1c2c(nc3nc(-c4cccs4)nn13)CCCC2`, the survival rises from 89% to 91%.

Going from `Nc1ccc(-c2ccc(N)cc2C(F)(F)F)c(C(F)(F)F)c1` to `Nc1ccc(N2CCOCC2)c(N)c1`, the survival falls from 91% to 74%.

Compared with `CCCOc1ccccc1C1Oc2nc(SC)nnc2-c2ccccc2N1C(C)=O` (stereo unspecified), `O=C1CN(C(=O)C2CCCCC2)C(c2ccccc2)c2cc(F)ccc2N1` (stereo unspecified) is lower in survival: 82% for the first, 70% for the second.

Going from `Cc1ccc(Nc2c3c(nc4nncn24)CCC3)cc1C` to `CCc1ccc2occ(CC(=O)Nc3sc4c(c3C(=O)OC)CCC4)c2c1`, the survival rises from 55% to 70%.

First: CC(C)c1ccc(NC(=O)C2CCN(C(=O)c3ccc(F)cc3)CC2)cc1
Second: CCCCC1CCC(C(=O)N2CC(=O)Nc3ccc(C)cc3C2c2ccc(F)cc2)CC1 (stereo unspecified)
The survival of the first is lower: 61% for the first, 126% for the second.

Compared with `CCOC(=O)c1ccccc1NC(=O)N(C)CCc1c(C)nn(CC)c1C`, `Cc1ccc2c(c1)CC(C)N2S(=O)(=O)c1nnc(NC(=O)C(C)C)s1` (stereo unspecified) is lower in survival: 78% for the first, 58% for the second.

Going from `CCCCC1CCC(C(=O)N2CC(=O)Nc3ccc(Br)cc3C2c2ccc(F)cc2)CC1` (stereo unspecified) to `Cc1cc(-n2ccnc(NCCc3ccc(S(N)(=O)=O)cc3)c2=O)ccc1Br`, the survival rises from 55% to 94%.

For `CNC(=O)C1CCC(Cn2c(=O)c3sccc3n(Cc3cc(C)ccc3C)c2=O)CC1` (stereo unspecified), the survival was 47% (active).
In the case of `CNC(=O)C1CCC(Cn2c(=O)c3sccc3n(CC(=O)NCc3ccccc3)c2=O)CC1` (stereo unspecified), the survival is reported as 32% (active).
With `Cc1cc(C)c(-c2csc(-c3cc4ccccc4oc3=O)n2)cc1C` the survival was 31% (active).
With `CCN(CC)c1ccc2cc(-c3nc(-c4ccc(Cl)cc4Cl)cs3)c(=O)oc2c1` the survival was 37% (active).
In the case of `COc1ccccc1/C=C(\C#N)c1nc(-c2cc3ccccc3oc2=O)cs1`, the survival is reported as 56% (active).
With `CC(C)c1ccc(C2=CC(c3cccc(Cl)c3)n3ncnc3N2)cc1` (stereo unspecified) the survival was -1% (active).
For `COc1ccc(C2C=C(c3ccc(Cl)cc3)Nc3nc(-c4ccc(Cl)cc4)nn32)cc1` (stereo unspecified), the survival was 38% (active).
In the case of `COc1ccc(C2C=C(c3ccc(Cl)c(Cl)c3)Nc3ncnn32)cc1` (stereo unspecified), the survival is reported as 6% (active).
For `COc1ccc(C2C=C(c3ccccc3)Nc3nc(NS(=O)(=O)c4ccccc4)nn32)cc1` (stereo unspecified), the survival was 25% (active).
With `COc1ccc(C2C=C(c3ccccc3)Nc3nc(NS(=O)(=O)c4ccc(Cl)cc4)nn32)cc1` (stereo unspecified) the survival was 3% (active).
In the case of `Cc1ccc(C)c(S(=O)(=O)c2cnc(SCC(=O)Nc3ccc(F)cc3F)[nH]c2=O)c1`, the survival is reported as 43% (active).
For `Nc1ccc(N2CCN(c3ncc(C(F)(F)F)cc3Cl)CC2)c(C(F)(F)F)c1`, the survival was -5% (active).
In the case of `Fc1cc(Br)ccc1Nc1c2c(nc3nc(-c4cccs4)nn13)CCCC2`, the survival is reported as 8% (active).
For `Cc1ccc(Nc2c3c(nc4nc(-c5cccs5)nn24)CCCC3)cc1F`, the survival was 20% (active).
`CCCCC1CCC(C(=O)N2CC(=O)Nc3ccc(F)cc3C2c2ccc(F)cc2)CC1` (stereo unspecified) was tested, and the survival was 38% (active).
For `CCCCC1CCC(C(=O)N2CC(=O)Nc3ccc(Cl)cc3C2c2ccc(F)cc2)CC1` (stereo unspecified), the survival was 40% (active).
With `Cc1ccc2c(c1)CC(C)N2S(=O)(=O)c1nnc(NC(=O)c2ccccc2F)s1` (stereo unspecified) the survival was 9% (active).
For `CC1Cc2ccccc2N1S(=O)(=O)c1nnc(NC(=O)c2ccccc2Br)s1` (stereo unspecified), the survival was 23% (active).
`Cc1ccccc1C(=O)Nc1nnc(S(=O)(=O)N2c3ccccc3CC2C)s1` (stereo unspecified) was tested, and the survival was 20% (active).
